These results are taken from PubChem BioAssay AID602229 (The Scripps Research Institute Molecular Screening Center, 2012).

Out of some 360,000 compounds screened, about 1,300 (0.36%) were called active. The entries come from a sample that favours actives as a whole. Unmarked numbers belong to inactive results.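 How the source made its calls: active means inhibition above the mean of all tested compounds plus 3 SD (cut at about 70% in these data); inactive means the rest.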

Sequence of Photoreceptor-specific nuclear receptor (Homo sapiens) (Q9Y5X4 whole entry, looked up, the tested form may be a part): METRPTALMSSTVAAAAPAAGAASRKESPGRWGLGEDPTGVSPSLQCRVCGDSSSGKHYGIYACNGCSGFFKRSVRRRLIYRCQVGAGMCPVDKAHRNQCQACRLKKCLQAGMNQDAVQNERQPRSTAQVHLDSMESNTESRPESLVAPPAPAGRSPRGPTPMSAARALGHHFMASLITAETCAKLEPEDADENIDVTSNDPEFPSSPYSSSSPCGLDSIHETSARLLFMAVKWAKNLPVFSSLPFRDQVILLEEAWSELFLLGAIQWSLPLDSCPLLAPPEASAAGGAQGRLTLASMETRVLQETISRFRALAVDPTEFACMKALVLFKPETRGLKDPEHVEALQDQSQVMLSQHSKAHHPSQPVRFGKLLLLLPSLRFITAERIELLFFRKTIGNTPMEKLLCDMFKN

The assay concerns the target Photoreceptor-specific nuclear receptor (Homo sapiens) (UniProt Q9Y5X4). The assay is described as follows: NR2E3 agonists in two-hybrid cells, primary screen, cell-based, luminescence, CHO-S, Gal4-NCOR/VP16-NR2E3 (AID 602229).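 Further: 0% = DMSO with NR2E3 transfected cells and 100% = cells lacking NR2E3 construct; higher means lower luciferase signal from less NR2E3 corepressor binding.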 As to conditions: luciferase, at 3.98 µM, hits give high values.
In the case of `COC(=O)c1ccccc1NC(=O)C1CCN(S(=O)(=O)c2cc(OC)ccc2OC)CC1`, the inhibition of corepressor binding was -0.68%.
In the case of `CC(=O)N1CCN(C(=O)c2cccc(S(=O)(=O)Nc3ccc(C)cc3)c2)CC1` it was -16.4%.
To `Cc1csc(NC(=O)CSc2ccc(-c3ccc(F)cc3)nn2)n1` belongs 11.9%; to `O=C(Nc1nnc(-c2ccc(Cl)cc2)o1)c1ccccc1Br`, -48%; to `COc1ccc(CCNC(=O)CSCc2ccc(Br)cc2)cc1OC`, -15%.
In the case of `CCCc1cc(=O)[nH]c(SCc2ccc(C#N)cc2)n1` it was -25.9%.
As for `CCCCC[C@@H]1C=C(C(=O)O)[C@H](c2ccc(C#N)cc2)N1S(=O)(=O)c1ccc(C)cc1`, the inhibition of corepressor binding was -8.3%.
Regarding `Cc1ccsc1CNn1cnnc1SCc1ccccc1F`, the inhibition of corepressor binding was 1.17%.
In the case of `Cc1ccc(NC(=O)CN(C)CC(=O)Nc2cccc(F)c2)cc1[N+](=O)[O-]` it was 84.2% (active); in that of `Cc1nc(NC(=O)CCC(=O)O)sc1C(=O)N(C)C`, -26.6%; in that of `Cc1c(NC(=S)NCc2ccc(F)cc2)cccc1[N+](=O)[O-]`, -17.5%.
Regarding `CCn1cc(C(=O)N[C@@H](C)C(=O)NCCO)c(=O)c2cc3c(cc21)OCO3`, the inhibition of corepressor binding is -12.3%.
In the case of `O=C(CCc1nnc2ccc(NCCCN3CCCC3=O)nn12)NCc1ccccc1Cl` it was 8.39%; in that of `O=C(/C=C/c1ccc(F)cc1)NC(=S)NNC(=O)c1cccnc1`, -36.2%.
Take `O[C@@H]1C[C@H](c2ccccc2)N(Cc2cccs2)C[C@H]1n1cc(C2CC2)nn1`: the inhibition of corepressor binding is 5.46%.
To `CC[C@]1(c2ccccc2OC)C(=O)N(C(=O)OC)N1C(=O)OC` belongs 14.9%; to `Cc1ccc(S(=O)(=O)Nc2ccc3ncccc3c2)cc1`, 74.2% (active); to `CNS(=O)(=O)c1ccc2c(c1)[nH]c(=S)n2C`, 10%.
Take `S=C(NN=Cc1ccccn1)Nc1ccccn1`: the inhibition of corepressor binding was 52.5%.
In the case of `Cc1ccc(S(=O)(=O)N2[C@@H](c3ccc(Br)cc3)C(C(=O)O)=C[C@H]2CC2CCCC2)cc1` it was 77.4% (active); in that of `CC(C)(CNC(=O)c1ccc(Cl)c(S(=O)(=O)N2CCc3ccccc3C2)c1)N1CCOCC1`, -7.92%; in that of `O=C1CSC(c2cccc(F)c2)N1c1ccccc1F` (stereo not drawn), -28.1%.
To `CN(CC(=O)Nc1cccc(F)c1)C(=O)C1=COCCO1` belongs -5.12%; to `CCCOC(=O)c1[nH]c2c(c1C)C(=O)CC(c1cc(OC)c(OC)c(OC)c1)C2` (stereo not drawn), 70.4% (active); to `CCCCC(NS(=O)(=O)c1ccc(C)cc1)C(=O)Oc1ccc2c3c(c(=O)oc2c1)CCC3` (stereo not drawn), -22.6%.
In the case of `CC(C)c1ccc(NC(=O)[C@@H](NC(=O)N2CC(=O)Nc3ccccc32)C(C)C)cc1` it was -32.4%; in that of `Cc1ccc(S(=O)(=O)N2CCN(C(=O)COC(=O)CNC(=O)c3ccc(C(C)(C)C)cc3)CC2)c(C)c1`, 1.29%; in that of `Cc1noc(C)c1S(=O)(=O)Nc1cc(C(F)(F)F)ccc1N1CCOCC1`, 4.86%.
Consider `CSc1ncccc1C(=O)Nc1nc2ccc(F)cc2s1`, for which the inhibition of corepressor binding is 47.5%.
To `CCCn1c(C)cc(C(=O)COC(=O)c2c(C)nn(-c3ccccc3)c2C)c1C` belongs 17.1%; to `COc1ccc2c(c1)c(=Cc1ccc(N(C)C)cc1)c1cc(-c3ccccc3)[n+](C)n12`, 82.2% (active).
To `CCOC(=O)N1CCN(S(=O)(=O)c2cc(Br)cc3c2N(C(=O)C2CC2)CC3)CC1` belongs -15.4%.
As to `O=C(/C=C/c1ccc([N+](=O)[O-])o1)NNC(=O)c1ccc(F)cc1`, the inhibition of corepressor binding is 101% (active).
Turning to `O=S(=O)(Nc1ccc(Oc2ncccn2)c(Cl)c1)c1ccc(F)cc1`, the inhibition of corepressor binding is -0.77%.
In the case of `COc1ccc(CC(=O)Nc2nc(-c3ccc(F)c(F)c3)cs2)cc1OC` it was 103% (active).
To `COc1cc(C2/C(=C(\O)c3ccc4c(c3)CC(C)O4)C(=O)C(=O)N2c2nnc(C)s2)cc(OC)c1OC` (stereo not drawn) belongs -19.5%.
To `COc1cc(OC)cc(C2=Cc3ccccc3C(CC(=O)c3ccco3)N2c2ccc(-c3cnc(OC)nc3)cc2)c1` (stereo not drawn) belongs -30.9%; to `CCOC(=O)c1cnc2ccc(F)cc2c1Nc1ccc2c(c1)OCCO2`, -13.2%; to `Cc1oc2c(F)c(F)c(F)c(F)c2c1S(=O)(=O)Nc1cccc(C(F)(F)F)c1`, 110% (active).
Take `Cn1nccc1C(=O)NC1CCCc2c1cnn2-c1ccc(F)cc1F` (stereo not drawn): the inhibition of corepressor binding was 107% (active).
On to `Cc1cc(C)c(S(=O)(=O)c2cc(F)ccc2C)c(=O)[nH]1`, for which the inhibition of corepressor binding was -8.41%.
`CC1=C(C(=O)Nc2ccccc2)C(c2cccs2)C(C#N)=C(SCC#N)N1` (stereo not drawn): the inhibition of corepressor binding was -12.8%.
Consider `COc1ccc(OCCNS(=O)(=O)Cc2ccccc2)cc1`, for which the inhibition of corepressor binding was -15.6%.
With `CC(C)OCCCNc1ncnc2c1[nH]c1ccc(F)cc12`, the inhibition of corepressor binding is 75.6% (active).
In the case of `CCCCN1C(=O)CC(N2CCOCC2)C1=O` (stereo not drawn) it was -4.28%; in that of `Cc1nc2c(OCc3ccc(Cl)cc3)cccn2c1N(C)Cc1cccs1`, -14.4%.
To `O=C1C=C(c2cccc(Cl)c2)C[C@@H](c2ccc(F)cc2)C1` belongs -24.8%; to `CC(C)N(Cc1nnc(-c2ccc(Cl)cc2)o1)C(=O)C1=COCCO1`, -16.3%.
To `COc1ccc(OC)c(Nc2nc3ccccc3n3cnnc23)c1` belongs 19.4%; to `COc1ccc(NC(=O)/C(Cl)=C(/Cl)S(=O)Cc2ccc(C)cc2)cn1` (stereo not drawn), 84.1% (active).
`N#Cc1cccc(CSc2nnc(CCCO)n2-c2ccccc2)c1`: the inhibition of corepressor binding is 1.83%.
In the case of `Cc1ccc(N(CCC(=O)O)S(=O)(=O)c2cccc(C(F)(F)F)c2)cc1`, the inhibition of corepressor binding is 4.8%.
As for `Cc1ccc(Cn2cc(CN3CC(N4CCN(C)CC4)CS3(=O)=O)nn2)cc1` (stereo not drawn), the inhibition of corepressor binding is 9.78%.
In the case of `Cc1cc(C)c(C)c(S(=O)(=O)Nc2cccnc2)c1C` it was -21.1%.
In the case of `C=CCNC(=O)c1ccccc1SCc1c(C)noc1C` it was -20.3%; in that of `CC1(C)OC(=O)C2=C(CC(c3ccccc3)OC2CCc2ccccc2)O1` (stereo not drawn), -2.84%; in that of `CCC(C)N1C(=O)S/C(=C/c2ccc(Sc3nc4ccccc4[nH]3)o2)C1=O` (stereo not drawn), 78.5% (active).
Regarding `O=C(c1ccc(N2CCCC2=O)cc1)N1CCN(c2ccc(C(F)(F)F)cc2[N+](=O)[O-])CC1`, the inhibition of corepressor binding was 82.8% (active).
